# ChEMBL document CHEMBL4513149, “CO-ADD screening of MMV (CH) - MMV compounds” (2021)
# Results with a measured potency or affinity are listed apart.
# Assays:
# Klebsiella pneumoniae = conditions: Concentration 20 uM; ASSAY_TEST Inhibition of Bacterial Growth; detection method Absorption (OD600); MEDIA CAMHB; plate type 384well; NBS; CORNING #3640; time 18 hr
# Candida albicans = conditions: 20 µM
# Cryptococcus neoformans = conditions: Concentration 20 uM; ASSAY_TEST Inhibition of Fungal Growth; detection method Resazurin; Absorption (OD600-OD570); plate type 384well; NBS; CORNING #3640
Structure (SMILES),Inhibition (Klebsiella pneumoniae) [%],Inhibition (Candida albicans) [%],Inhibition (Cryptococcus neoformans) [%]
CCC(Sc1nc2ccccc2o1)C(=O)Nc1nnc(C)s1 (stereo unspecified),-2.47,4.83,-9.17
CC(C)(C)c1ccc(N[C@@H]2CCCC[C@H]2NC(=O)c2ccco2)cc1,-12.61,5.24,-2.08
Nc1nccc2ccc(Oc3ccncc3)cc12,18.43,1.98,-6.05
COc1ccc(S(=O)(=O)Nc2ccc(CN3CCN(C(=O)c4cccc(C#N)c4)CC3)cc2)cc1,6.9,1.12,-8.14
CCCCN(CCCC)c1c(C#N)cc(S(=O)(=O)Nc2ccccc2)cc1C#N,5.16,3.66,-9.03
COc1cccn2c(C(=O)N3CCCCC3)c(C(F)(F)F)nc12,7.08,1.9,-6.15
Cc1ccc(-c2nc(CN(Cc3ccccn3)C(C)C)cs2)o1,14.74,5.03,-5.74
CS(=O)(=O)c1ccc(C(=O)N(CC2CCCO2)c2nc3ccccc3s2)cc1[N+](=O)[O-] (stereo unspecified),7.4,3.23,-10.33
Clc1ccc(CN2CCN(C3=NCCN3)CC2)cc1Cl,16.63,2.1,-10.37
CCn1ncc2c(NC3CCOCC3)c(CNC(=O)c3ccnn3C)c(C)nc21,-4.12,0.07,-8.07
Cc1cc(NC(=O)c2ccc(S(=O)(=O)N(Cc3ccccc3)C(C)C)cc2)no1,8.9,1.89,-4.62
CC(C)(C)OC(=O)N1CCN(c2nccc(-c3ccc(-c4ccc(Cl)cc4)s3)n2)CC1,5,3.84,-6.76
O=S(=O)(c1ccc(Cl)cc1)N1CCN(C(=S)NCc2ccco2)CC1,5.39,4.22,-0.21
O=C(NCc1nnc2n1CCCCC2)c1ccc(-c2ccc(F)cc2)o1,6.05,3.81,6.1
COc1ccc(C2(C(=O)Nc3ccc(Br)cc3)CCCC2)cc1,17.05,4.64,-2.31
c1ccc(Oc2ccc(-c3cncc(-c4ccc5[nH]ccc5c4)n3)cc2)cc1,5.9,4.38,-8.14

Structure (SMILES),Inhibition (Klebsiella pneumoniae) [%],Inhibition (Candida albicans) [%],Inhibition (Cryptococcus neoformans) [%]
Cc1cc(C)n2nc(C(=O)Nc3cc(C(F)(F)F)ccc3N3CCOCC3)nc2n1,15.61,5.28,-4.53
Cc1ccc(NC(=O)CC2COc3ccccc3O2)cc1Cl (stereo unspecified),11.14,2.65,-13.17
N#Cc1ccc(-c2ccc(OCC(N)=O)cc2)cc1,5.71,3.25,-13.05
CCS(=O)(=O)N(Cc1ccco1)Cc1cc2ccc(C)cc2nc1O,2.3,3.52,-6.36
CC(C)(C)C(=O)N(CCCCCCN1C[C@H](O)[C@@H](O)[C@H](O)[C@H]1CO)C1CCCCCC1,7.47,0.83,-2.01
Cc1[nH]c2cc(F)cc(F)c2c(=O)c1-c1ccc(Oc2ccc(OC(F)(F)F)cc2)cc1,5.11,3.94,-10.28
O=C(NC1CC1)c1ccc(CSCc2ccccc2Cl)o1,1.21,7.77,-0.4
CCCn1nnc(NC(=O)COc2ccc(C3CCCCC3)cc2)n1,4.73,21.8,-8.36
c1ccc(Oc2ccc(-c3cc(C4CCOCC4)[nH]n3)cc2)cc1,16.38,7.75,0.97
O=C(NC1=NCCS1)c1sc2cc(F)ccc2c1Cl,1.67,8.69,-16.39
COc1ccc(CN2CCOc3ccc(C(C)(O)CN(C)C)cc3C2)cc1C (stereo unspecified),16.19,4.72,-11.35
Cc1nn(C(=O)Nc2cccc(C(F)(F)F)c2)c(C)c1Sc1ncccn1,9.64,2.23,-2.75
Cc1cc(O)nc(-n2nc(C)cc2C)n1,12,69.6,-1.19
c1ccc2c(c1)CN(CC1CC1)CC1(CCN(Cc3c[nH]c4cnccc34)CC1)O2,8.97,4.16,-4.09
CC(C)(C(=O)Nc1ccc(F)cc1)n1cc(-c2ccccc2F)cn1,12.71,7.41,-7.47
O=C(Nc1cccc(Cl)c1)c1cnc(N2CCN(c3ccncc3)CC2)c(Cl)c1,13.15,2.09,-9.48
